FBW7 act: human FBW7 E3 ligase activation, primary screen. Q969H0. normalized activity (activation), % at 26.1 µM. AID 1259310. actives 0.13% (n = 650,000). AlphaScreen FBW7–phospho-cyclin E peptide binding, activator screen; in the data active = normalized activity above about 1.9%;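 also: purified mutant Fbw7 with reduced substrate affinity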
Target sequence (Q969H0 whole entry, looked up): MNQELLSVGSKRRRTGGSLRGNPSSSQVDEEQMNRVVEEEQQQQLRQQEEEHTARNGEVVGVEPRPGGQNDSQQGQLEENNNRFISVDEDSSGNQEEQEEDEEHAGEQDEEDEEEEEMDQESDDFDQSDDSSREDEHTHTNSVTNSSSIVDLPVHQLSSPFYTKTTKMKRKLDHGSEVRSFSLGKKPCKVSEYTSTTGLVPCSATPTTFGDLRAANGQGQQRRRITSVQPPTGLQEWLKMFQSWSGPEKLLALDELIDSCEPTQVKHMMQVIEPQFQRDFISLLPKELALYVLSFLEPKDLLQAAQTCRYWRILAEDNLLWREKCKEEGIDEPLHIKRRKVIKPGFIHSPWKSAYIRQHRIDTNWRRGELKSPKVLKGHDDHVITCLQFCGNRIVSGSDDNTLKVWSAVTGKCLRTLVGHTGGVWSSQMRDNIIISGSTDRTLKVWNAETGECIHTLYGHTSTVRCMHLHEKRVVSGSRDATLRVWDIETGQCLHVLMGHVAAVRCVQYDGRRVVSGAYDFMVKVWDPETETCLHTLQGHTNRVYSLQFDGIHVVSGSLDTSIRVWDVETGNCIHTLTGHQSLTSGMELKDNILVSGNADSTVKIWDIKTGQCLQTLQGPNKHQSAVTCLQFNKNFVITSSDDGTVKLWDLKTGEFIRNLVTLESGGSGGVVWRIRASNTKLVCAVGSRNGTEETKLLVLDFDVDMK
MITF inh: inhibitors of human MITF; actives 0.91% (n = 650,000); inhibition, % at 2.6 µM; AID 1259374; O75030; AlphaScreen MITF homodimerization, bead proximity signal; in the data active = inhibition above about 50%;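 also: 0% = vehicle wells with protein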
GPR151 ag: activators of human GPR151 | activation, % at 11.2 µM | AID 1508602 | PathHunter beta-arrestin GPR151 cells, luminescence | Q8TDV0 | actives 1% (n = 650,000); in the data active = activation above about 4.9%;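 also: 0% = median of compound wells and 100% = cells with positive control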
TEAD-YAP inh: TEAD-YAP interaction inhibition. HEK-TIYL cells, TEAD-Gal4/YAP UAS-luciferase luminescence. inhibition, % at 9.12 µM. actives 1.4% (n = 640,000). AID 1259422; in the data active = inhibition above about 32%;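 also: 0% = median of test compound wells and 100% = reference inhibitor wells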
GPR151 confirm: human GPR151 activation, confirmation screen | 6,700 tested, under 10 active | GPR151 PathHunter beta-arrestin cells, luminescence, 90 min; % of EA-reagent control over plate median | AID 1508609 | activation, % at 11.2 µM | shares compounds with GPR151 ag;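 active = mean percent activation across replicates above the confirmation screen cutoff of 4.91%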
GPR119 counter: GPR119 activation, counter-screen for GPR151 activators. AID 1508611. shares compounds with GPR151 ag. actives 0.3% (n = 6,700). activation, % at 11.2 µM. GPR119 PathHunter beta-arrestin cells, luminescence, 90 min; 0 = compound-well median, 100 = enzyme-acceptor control;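 active = mean percent activation in the counterscreen above 29.09%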;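 also: counterscreen on off-target GPR119 to flag nonselective hits from the GPR151 activator screen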
* hit, by the source's call; . = not tested or not shown. Shown are actives, neighbours in structure and some others; about 3.5% of the full set was active somewhere.

SMILES | FBW7 act | MITF inh | GPR151 ag | TEAD-YAP inh | GPR151 confirm | GPR119 counter
O=C(NCc1ccccn1)c1cc(=O)[nH]c2ccc(Br)cc12 | -1 | 5 | 1 | -8 | . | .
COc1cc(OC)cc(C(=O)Nc2sc3c(c2C#N)CCN(C(C)=O)C3)c1 | 0 | 9 | 7.3* | 61* | 1 | 4
Cc1cnc(C(=O)OCC(=O)c2cc(C)n(CCc3ccc(F)cc3)c2C)cn1 | 0 | 2 | 8.1* | 0 | 1 | 8
CCCCCCc1cnc(-c2ccc(Br)cc2)nc1 | 0 | 8 | -2 | -8 | . | .
CC(C)CS(=O)(=O)Nc1ccc2c(c1)CCCN2S(=O)(=O)c1ccc(F)cc1 | 0 | -4 | 5.2* | -10 | 0 | -2
Cc1ccc(-n2cnnn2)c(S(=O)(=O)N2CCOCC2)c1 | 0 | 1 | 5.4* | 6 | 0 | 6
COC(=O)CN1C(=O)S/C(=C/c2ccco2)C1=O | 0 | 20 | 7.0* | 2 | 2 | -13
COc1nc(Nc2ccc(Oc3ccccc3)cc2)nc(-c2ccc(C(=O)N3CCN(C)CC3)cc2)n1 | 0 | -8 | -1 | 4 | . | .
CCCn1c(C)cc(=O)c2cc([N+](=O)[O-])ccc21 | 0 | 15 | 11* | 1 | 0 | -6
CCCCOc1ccc(CSc2nncn2N)cc1[N+](=O)[O-] | 0 | 9 | 5.1* | -39 | -1 | -11
O=C(Nc1ccc2c(c1)CN(Cc1cnc(-c3ccccc3)s1)CC2)C1CCCO1 (stereo not given) | 0 | -13 | 5.2* | 3 | 0 | 2
CN(CCc1ccccn1)C(=O)c1ccc(N2CC3CC(C2)c2cccc(=O)n2C3)c(NC(=O)c2cccs2)c1 (stereo not given) | 0 | 7 | 7.4* | 2 | -1 | -3
CCNC(=O)N1CCCC(N2CCN(Cc3ccc4c(c3)OCO4)CC2)C1 (stereo not given) | 0 | 9 | 0 | -2 | . | .
COc1ccccc1CNc1ccccc1SC | 0 | -17 | 0 | 4 | . | .
CC1CCCN(c2c(-c3ccc(Cl)cc3)c(=O)c2=O)C1 (stereo not given) | 0 | -3 | 5.9* | 10 | 1 | -5
CCOC(=O)/C(C#N)=C(\C)c1ccccc1 | 0 | 7 | 7.0* | -5 | 2 | 8
CCn1c(C(=O)O)c(CC(=O)Nc2cc(Cl)ccc2OC)c2ccccc21 | 0 | -1 | 5.4* | 2 | -1 | -11
COc1cccc(OC)c1C(=O)Nc1c(C)n(C)n(-c2ccccc2)c1=O | 0 | -5 | 2 | 2 | . | .
CN1CCN(c2ccc(-c3ccc(C(=O)NCc4ccccc4)s3)cc2)CC1 | 0 | 0 | 2 | -15 | . | .
Oc1ccc[n+](CCCCCC[n+]2cccc(O)c2)c1 | 0 | 15 | 0 | 4 | . | .
CC(=O)c1ccc(NC(=O)CSc2ccc(C)cc2)cc1 | 0 | 12 | 5.5* | -39 | 1 | 4
O=c1cc(Nc2ccc3c(c2)OCO3)[nH]c(=O)n1-c1ccc(Br)cc1 | 0 | 9 | 22* | 4 | 0 | 4
CCCCC(=O)NC(c1ccc([N+](=O)[O-])cc1)c1ccc2cccnc2c1O (stereo not given) | -2 | 31 | 1 | 28 | . | .
CN(C)CCN(Cc1ccccc1)C1CCN(Cc2ccncc2)CC1 | 0 | -3 | 0 | 1 | . | .
O=C(Nc1ccc(-c2nc3ccccc3o2)cc1)c1cc(I)ccc1Cl | 0 | 7 | 7.4* | -15 | 0 | -5
SMILES | FBW7 act | MITF inh | GPR151 ag | TEAD-YAP inh | GPR151 confirm | GPR119 counter
CS(=O)(=O)N1CCN(C(=S)NCc2ccc(Cl)cc2)CC1 | 0 | 13 | 6.8* | 6 | 0 | 2
Cc1ccc(NC(=O)c2c(NC(=O)c3ccco3)sc3c2CCC3)cc1 | 0 | -2 | -1 | -5 | . | .
O=c1[nH]c(Cn2nnc(-c3ccc(Cl)cc3)n2)nc2c1nnn2Cc1ccc(F)cc1 | 0 | 3 | -1 | -2 | . | .
O=C1CCCN1CCCNc1nc(-c2csc3ccccc23)nc2c1ncn2-c1ccccc1 | 0 | 0 | 5.8* | 11 | 0 | -5
CC(=O)Nc1cccc(NC(=O)COc2cccc3ccc(N4CCCC4)nc23)c1 | 0 | 19 | 5.3* | 31 | 0 | 7
O=C(N/N=C/c1c2ccccc2cc2ccccc12)c1cc(O)c(O)c(O)c1 | -1 | -3 | 0 | -5 | . | .
O=C(CN(Cc1ccc(Br)cc1)S(=O)(=O)c1ccccc1)N1CCc2ccccc2C1 | 0 | 0 | 0 | -6 | . | .
CCCC12CN3CC(C)(CN(C1)C3c1ccc(C)cc1)C2=O (stereo not given) | 0 | 12 | -1 | 1 | . | .
O=C(N/N=C/c1ccc(F)cc1)C(=O)Nc1cccc(Cl)c1 | 0 | 10 | 5.0* | 1 | 1 | 12
Cc1cc(CN(C)C(=O)CC2(c3cccc(F)c3)CC(=O)N(Cc3cccnc3)C2=O)n[nH]1 (stereo not given) | 0 | 13 | 12* | 0 | 0 | 7
CCC(C)NC(=O)c1ccc2nc(NC(=O)c3cc([N+](=O)[O-])cc([N+](=O)[O-])c3)sc2c1 (stereo not given) | 0 | 1 | 1 | 9 | . | .
O=C1CC(c2ccc3c(c2)OCO3)c2ccc3ccccc3c2N1 (stereo not given) | 0 | 12 | 2 | 12 | . | .
CC(C)c1csc(CN2CCCC(CNC(=O)c3cccs3)C2)n1 (stereo not given) | 0 | 6 | 6.1* | 24 | 1 | -7
CN1CCCc2cc(C(CNC(=O)Nc3ccc(F)cc3)N3CCOCC3)ccc21 (stereo not given) | 0 | 11 | 1 | -3 | . | .
CCN(CC)Cc1c(C(=O)N/N=C/c2cccc([N+](=O)[O-])c2)nnn1-c1nonc1N | 0 | -11 | 9.9* | -10 | 0 | -1
Cc1ccc(C(=O)NC(C)C2CC3CCC2C3)cc1 (stereo not given) | 0 | 0 | 10* | -12 | 1 | 3
Cc1ccc(-n2c(=S)sc3c(=O)n(-c4ccccc4)c(SCc4cccc(F)c4)nc32)cc1C | 0 | -11 | 0 | 3 | . | .
CC1(C(=O)NNC(=S)NCc2ccco2)CC1(Cl)Cl (stereo not given) | 0 | 11 | 5.3* | 3 | 0 | 5
COC(=O)C1=C(O)/C(=C\c2ccc(F)cc2)N=C1C | 0 | -6 | 8.6* | 6 | 1 | -7
CC/C(C)=N/NC(=O)c1ccc(C(=O)N/N=C(\C)CC)cc1 | 0 | -17 | 8.3* | 4 | 0 | 6
O=C(Nc1cc(C(=O)Nc2ccc(S(=O)(=O)O)cc2S(=O)(=O)O)cc(C(=O)Nc2ccc(S(=O)(=O)O)cc2S(=O)(=O)O)c1)Nc1cc(C(=O)Nc2ccc(S(=O)(=O)O)cc2S(=O)(=O)O)cc(C(=O)Nc2ccc(S(=O)(=O)O)cc2S(=O)(=O)O)c1 | 0 | 24 | -2 | -9 | . | .
COc1ccc(-c2noc(N3CCC(C(=O)O)CC3)n2)cc1 | 0 | -2 | 1 | -2 | . | .
O=C1N=C(N2CCCC2C(=O)O)S/C1=C\c1ccco1 (stereo not given) | 0 | 4 | 11* | 7 | -2 | -5
Cc1ccc(C(=O)NC(C(=O)O)C(C)C)cc1 (stereo not given) | 0 | 9 | 7.8* | 9 | 0 | -3
Cc1c(OC(=O)CNC(=O)OC(C)(C)C)ccc2c1oc(=O)c1ccccc12 | 0 | 0 | 0 | 2 | . | .

Assay outcomes (PubChem BioAssay)
